Reference: PubChem BioAssay (NCI)
The panel holds about 83,000 compounds, 20% with a hit somewhere; the sample as a whole holds those more often.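 Note: values are percent growth. 100 is the growth of untreated cells, values between 100 and 0 indicate rising inhibition; between -100 and 0 indicates cell death.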 Unmarked numbers belong to inactive results. Calls of active or inactive are those of the source.

The molecules below were run on ACHN renal (assay: NCI-60 one-dose screen, 48 h (100 = growth as untreated, 0 = no growth, -100 = all killed)). Settings: 10 µM.
Description: Growth inhibition of the ACHN human tumor cell line is measured as a screen for anti-cancer activity. Cells are grown in 96 well plates and exposed to the test compound for 48 hours. Compounds are tested at a single concentration, which is 10^-5 M for most compounds. The reported endpoint is percent growth (GI% or GIPRCNT), where numbers from 0 - 100% represent growth inhibition, and numbers from -100% - 0 represent cell death. For example, a value of 40 represents 60% growth inhibition. A value of 0 means no net growth occurred over the course of the experiment. A value of -40 indicates 40% of cells at the beginning of the experiment died by the end of the experiment. A value of -100 means all cells are dead at the end of the experiment.
NCI-60 Human Tumor Cell Lines Screen was performed using the standard one-dose NCI protocol, which is described in more detail at https://dtp.cancer.gov/discovery_development/nci-60/default.htm.
Compounds with GIPRCNT values below 10 were considered active. Activity score was based on GIPRCNT using the following formula: […]
Score is 0 for GIPRCNT values of 100 or above, 50 for GIPRCNT values of 0, and 100 for GIPRCNT values of -100.

Compound | growth
COc1ccc(-c2oncc2-c2cc(OC)c3c(c2)OCO3)cc1 | 41.1%
CCNC1(NC#N)CCCCC1 | 111%
O=C(CCc1ccccc1)N1CCN(C(=O)CCc2ccccc2)CC1 | 104%
COc1cccc2c1O/C(=C\c1ccc([N+](=O)[O-])s1)C2=O | 67.5%
COc1ccc(C2C=C(c3ccc(Cl)cc3)N=C3SC=CN32)c(Br)c1 (stereo not given) | 67.7%
O=C(Nc1cccc(Cl)c1)Nc1cc2ncncc2cc1OCc1cccc(F)c1 | 3.47% (active)
Nc1c(C(=O)NC2CCCCC2)sc2nc3c(cc12)C(=O)CCC3 | 107%
COCc1cc2c(cc1Br)OCO2 | 101%
CCc1ccc(-c2nnc(COc3ccc(-c4nc5ccccc5[nH]4)cc3OC)o2)cc1 | -13.9% (active)
CC(C)c1[nH]nc2c(NCc3ccc(-c4ccccn4)cc3)nc(SCCN)nc12 | 6.26% (active)
CCOC(=O)c1cc(-c2ccccc2)nc(N)n1 | 92.7%
O=C(Nc1ccc(OCc2nnc(-c3ccccc3)o2)c(F)c1)Nc1ccc(Cl)c(Cl)c1 | 39%
N#Cc1c(-c2ccccc2)nc(SCC(=O)N2CCOCC2)[nH]c1=O | 98.5%
C=CCN1C(=O)/C(=C\c2ccc3c(c2)CCC3)SC1=S | 97.1%
COc1cc(-c2nc3ccccc3[nH]2)ccc1OCC(=O)N=Nc1c(O)[nH]c2ccccc12 | 101%
COc1c(-c2c3sc(=O)[nH]c3nc3c2c(=O)[nH]n3C(C)C)cc2c(c1OC)OCO2 | 91.4%
c1ccc(C2CCCCC2)c(OCCCCCN2CCNCC2)c1 | 53.3%
CCCCCCCCCCSC(=N)N (tested in a mixture with another compound) | 81.1%
CCCCCCCCCCCCCC[n+]1ccccc1 | 4.31% (active)
CCCCNC(=O)Oc1ccc(/C(=C(\C)c2ccc(OC)cc2)c2ccc(OCCN3CCCCC3)cc2)cc1 | 78.6%

Compound | growth
CC1(CO)CCCC12OCCO2 (stereo not given) | 102%
COc1ccc(N2CCN(c3nc(-c4ccccc4)c(C#N)c(=O)[nH]3)CC2)cc1 | 99%
CS(=O)(=O)Nc1ccc(Nc2c3ccccc3nc3cc(Cl)ccc23)cc1 | 9.36% (active)
COc1ccc(S(=O)(=O)Nc2ccc(OCc3nnc(-c4ccc(Cl)cc4)o3)c(F)c2)cc1 | 56.6%
O=C(c1ccc(Cl)cc1)c1no[n+]([O-])c1C(=O)c1ccc(Cl)cc1 | 39.7%
CCN1CCOC1C(C)C (stereo not given) | 102%
O=C(NC1CCN(Cc2ccccc2)CC1)c1cc(-c2ccncc2)nc2ccc(Cl)cc12 | 19.9%
CCN(CC)CCCOC(=O)Nc1ccccc1Cl | 108%
COc1ccc(-c2nnc(SCC(=O)c3ccccc3)o2)cc1 | 97.5%
Nc1ncncc1-c1ccc(F)cc1 | 108%
C[C@H](NC(=O)[C@@H]1CSSC[C@@H](NC(=O)Cc2nc3ccccc3cc2O)C(=O)NCC(=O)N1C)c1ccccc1 | 96.8%
NC(N)=NS(=O)(=O)c1ccc(Nc2ccc3nnc(-c4ccncc4)n3n2)cc1 | 101%
CCCCCCCCCCCCCCCCn1cc[n+](C)c1 | -0.6% (active)
O=C(CCl)N1c2ccccc2Sc2ccc3ccccc3c21 | -89.1% (active)
CN(C)c1ccc2c(c1)OC(N)=C(C#N)C2c1ccc2c(c1)CCCN2C (stereo not given) | 52.8%
CCOC(=O)c1ccc(NC(=O)Nc2nncs2)cc1 | 36.1%
COc1ccc(C2C=C(c3ccc(Cl)c(Cl)c3)N=C3SC(C)=CN32)cc1OC (stereo not given) | 68.3%
CC(=O)[C@H]1CC[C@H]2[C@@H]3CC[C@@H]4CC=C(C=O)C[C@]4(C)[C@H]3CC[C@]12C | 92.4%
CN1CCN(c2nc(-c3cccnc3)nc3sc4c(c23)CCCCCC4)CC1 | 89.6%
N/C(=N\O)c1cn(C2OC(CO)C(O)C2O)c2ncnc(N)c12 (stereo not given) | 11.6%
